Results: PubChem BioAssay (Tox21)
Inconclusive results are not listed. Calls of active or inactive are those of the source. Unless noted, calls follow the shape of the dose curve; as a rule, active = well fitted curve in the direction sought with a large enough effect in the repeat runs; inconclusive = weak or mixed curves; inactive = no such curve, though single readings can be large; an effect the other way counts as inactive or inconclusive.

Tests used:
[1] = qHTS assay for small molecule agonists of the p53 signaling pathway (AID 651631; calls by dose curve; also: nearly all actives have a fitted effect of over 15% in size)
Outline: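 Fluorescence intensity from cleaved LiveBLAzer B/G substrate (2 h, room temperature) served as the signal. Beforehand, HCT-116 reporter cells bearing p53 response elements were treated 16 h at 37 °C with DMSO-dissolved compounds.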

[2] = qHTS assay for small molecules that induce genotoxicity in human embryonic kidney cells expressing luciferase-tagged ATAD5 (AID 651632); also: nearly all actives have a fitted effect of over 15% in size
Outline: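 Quantitative HTS in HEK293T expressing luciferase-tagged ATAD5, whose levels rise upon DNA damage. Exposure ran 16 hr at 37C and 5% CO2, with luminescence read 30 min after Amplite addition at room temperature.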

[3] = qHTS assay for small molecule agonists of the p53 signaling pathway - cell viability (AID 651633; calls by dose curve;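 also: p53RE-bla HCT reporter cells with a stable beta-lactamase p53 reporter; series mostly up to about 83 µM; nearly all actives have a fitted effect of over 30% in size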)
Outline: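 Viability counter-read: CellTiter-Glo luminescence (30 min, room temperature) in the same p53RE-bla plates. These plates had been exposed to compounds for 16 h at 37 C.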

[4] = qHTS assay for small molecules that induce genotoxicity in human embryonic kidney cells expressing luciferase-tagged ATAD5 - cell viability (AID 651634; calls by dose curve; also: nearly all actives have a fitted effect of over 25% in size)
Outline: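 After 15.5 hr incubation with compound at 37C, 5% CO2, HEK293T ATAD5-luciferase cells received CellTiter-Fluor reagent; fluorescence intensity was quantified following 30 min at 37C.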

[5] = qHTS assay for small molecule disruptors of the mitochondrial membrane potential (AID 720635)
Outline: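 Mitochondrial membrane potential tracked with Mito-MPS dye, red aggregates (ex 540/em 590 nm) against green monomers (ex 490/em 535 nm). Compound treatment 1 hr at 37C, dye 30 min in HepG2.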

[6] = qHTS assay to test for compound auto fluorescence at 590 nm (red) in HepG2 cells (AID 720674)
Outline: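 We screened compounds on adherent HepG2 cells, incubating them for an hour at 37 C in 5% CO2 before reading emission at 590 nm under 540 nm excitation; values reflect equivalence to Rose Bengal sodium fluorescence.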

[7] = qHTS assay to test for compound auto fluorescence at 535 nm (green) in HepG2 cells (AID 720675)
[8] = qHTS assay to test for compound auto fluorescence at 460 nm (blue) in HEK293 cells (AID 720678)
Outline: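 Blue-channel (Ex/Em 405/460 nm) intensity measured in HEK293 cultures after overnight compound exposure at 37C; signal expressed relative to triamterene. Cells plated 2,000 per well in 10% dialyzed FBS medium and allowed 4-5 hr to attach.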

[9] = qHTS assay to test for compound auto fluorescence at 590 nm (red) in HEK293 cells (AID 720679)
Outline: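 Red-channel autofluorescence (Ex/Em 540/590 nm; Rose Bengal sodium reference) was measured after overnight 37C, 5% CO2 exposure of attached HEK293 cells, 2,000 per well in medium with 10% dialyzed FBS.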

[10] = qHTS assay to test for compound auto fluorescence at 535 nm (green) in HEK293 cells (AID 720680)
[11] = qHTS assay to test for compound auto fluorescence at 460 nm (blue) in HEK293 cell free culture (AID 720681)
Outline: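 Blue fluorescence (Ex 405/Em 460 nm, triamterene-equivalent) was read immediately after pin transfer of compound or DMSO into medium (DMEM, 10% FBS) without cells.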

[12] = qHTS assay to test for compound auto fluorescence at 535 nm (green) in HEK293 cell free culture (AID 720682)
Outline: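 Intrinsic compound fluorescence is measured in culture medium containing 10% FBS, with excitation at 485 nm and detection at 535 nm, referenced to fluorescein.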

[13] = qHTS assay to test for compound auto fluorescence at 590 nm (red) in HEK293 cell free culture (AID 720683)
Outline: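 Red-channel autofluorescence of compounds in culture medium (DMEM, 10% FBS), no cells, measured at 540/590 nm. Rose Bengal sodium is the reference fluorophore for equivalence.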

[14] = qHTS assay to test for compound auto fluorescence at 590 nm (red) in HepG2 cell free culture (AID 720684)
Outline: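 No cells present: MEM + 10% FBS only. Compound pinned in, red label read (540/590 nm). Activity = fluorescence equivalent to Rose Bengal sodium.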

[15] = qHTS assay to test for compound auto fluorescence at 460 nm (blue) in HepG2 cell free culture (AID 720685)
Outline: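 Cell-free plates of MEM plus 10% FBS received 23 nL compound or DMSO vehicle; blue-channel (405/460 nm) intensity scored against triamterene as reference fluorophore.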

[16] = qHTS assay to test for compound auto fluorescence at 535 nm (green) in HepG2 cell free culture (AID 720686)
[17] = qHTS assay to test for compound auto fluorescence at 460 nm (blue) in HepG2 cells (AID 720687)
Outline: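 Blue-channel autofluorescence (Ex/Em 405/460 nm, triamterene-equivalent) was measured after 1 hr compound exposure at 37 C, 5% CO2. Cells were HepG2, plated overnight at 37 C in MEM plus 10% FBS.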

[18] = target: Glucocorticoid receptor (Homo sapiens) (UniProt P04150); assay: qHTS assay to identify small molecule agonists of the glucocorticoid receptor (GR) signaling pathway (AID 720691; active = well fitted activation curve with a large enough effect in the signal ratio in the repeat runs, not every such curve was filed as active; the % refers to the signal ratio)
Chain of Glucocorticoid receptor (Homo sapiens) (P04150 whole entry, looked up): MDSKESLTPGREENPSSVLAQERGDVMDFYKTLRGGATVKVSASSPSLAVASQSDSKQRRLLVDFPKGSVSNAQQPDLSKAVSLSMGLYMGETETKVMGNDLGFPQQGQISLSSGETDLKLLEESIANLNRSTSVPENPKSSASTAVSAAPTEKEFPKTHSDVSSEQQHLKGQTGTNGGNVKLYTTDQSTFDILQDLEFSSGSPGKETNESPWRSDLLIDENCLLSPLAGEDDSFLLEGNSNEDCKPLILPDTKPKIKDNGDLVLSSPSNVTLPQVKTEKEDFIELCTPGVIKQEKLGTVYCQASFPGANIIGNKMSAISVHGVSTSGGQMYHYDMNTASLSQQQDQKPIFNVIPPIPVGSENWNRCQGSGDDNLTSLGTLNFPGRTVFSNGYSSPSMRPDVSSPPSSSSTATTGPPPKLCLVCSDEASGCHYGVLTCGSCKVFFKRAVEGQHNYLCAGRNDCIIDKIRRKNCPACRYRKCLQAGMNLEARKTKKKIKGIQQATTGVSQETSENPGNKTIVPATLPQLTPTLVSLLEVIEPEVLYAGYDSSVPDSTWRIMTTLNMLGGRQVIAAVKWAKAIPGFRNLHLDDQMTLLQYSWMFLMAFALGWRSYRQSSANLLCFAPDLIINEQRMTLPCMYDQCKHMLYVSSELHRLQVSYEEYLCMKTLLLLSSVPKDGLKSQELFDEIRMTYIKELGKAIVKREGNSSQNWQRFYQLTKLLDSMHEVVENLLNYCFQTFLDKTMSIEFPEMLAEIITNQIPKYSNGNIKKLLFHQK
Outline: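 Cells: GR-bla HeLa, endogenous GR with stably integrated GRE-beta-lactamase reporter. Treatment 18 h, 37 C, compounds delivered in DMSO. Detection via LiveBLAzer B/G FRET substrate, 2 h RT, fluorescence intensity.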

[19] = target: Glucocorticoid receptor (Homo sapiens) (UniProt P04150); assay: qHTS assay to identify small molecule antagonists of the glucocorticoid receptor (GR) signaling pathway (AID 720692; active = well fitted inhibition curve with a large enough effect in the signal ratio in the repeat runs, not every such curve was filed as active; the % refers to the signal ratio)
Outline: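 Quantitative HTS in antagonist format: HeLa cells expressing endogenous GR and a stably integrated GRE-bla reporter, stimulated with 5 nM dexamethasone (final) alongside test compounds for 18 h.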

[20] = qHTS assay for small molecule disruptors of the mitochondrial membrane potential - cell viability (AID 720634; calls by dose curve;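 also: human HepG2 liver cancer cells; series mostly up to about 83 µM; nearly all actives have a fitted effect of over 20% in size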)
Outline: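 ATP-based luminescent viability readout (CellTiter-Glo, 30 min, room temperature) in HepG2 cells multiplexed with the m-MPI membrane potential dye; compound exposure lasted 1 hr at 37 C.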

Measured: Potency

CCCOc1ccc(C(=O)OCCN(CC)CC)cc1N
not listed: [20]
inactive: all other assays above

COC(=O)C(c1ccccc1Cl)N1CCc2sccc2C1 (configuration not stated)
not listed: [2] | [3]
inactive: all other assays above

CCCCCCCCCCCBr
not listed: [3] | [5] | [20]
inactive: all other assays above

C[C@@H](CN1CC(=O)NC(=O)C1)N1CC(=O)NC(=O)C1
not listed: [3] | [5] | [9] | [18] | [19]
inactive: all other assays above

Cc1ccc2cccnc2c1
not listed: [2] | [5] | [20]
inactive: all other assays above

CN1CCN(C(=O)C2CCCCC2)CC1
not listed: [2]
inactive: all other assays above

O=C(O)CCCCCCCCCC(=O)O
not listed: [2] | [5] | [11]
inactive: all other assays above

C=CCN1CCc2nc(N)sc2CC1
not listed: [2]
inactive: all other assays above

CC(O)CCCCn1c(=O)c2c(ncn2C)n(C)c1=O (configuration not stated)
not listed: [2] | [18] | [19]
inactive: all other assays above

CCOC(=O)CC(C(C)=O)C(C)=O
not listed: [3] | [19]
inactive: all other assays above

CN(C)CCc1c[nH]c2ccc(C[C@H]3COC(=O)N3)cc12
not listed: [2] | [5] | [11]
inactive: all other assays above

CCCCN=C(N)N=C(N)N
not listed: [2]
inactive: all other assays above

O=C(OOC(=O)c1ccccc1)c1ccccc1
not listed: [2]
inactive: all other assays above

CCN1CCN(C(=O)N[C@@H](C(=O)N[C@@H]2C(=O)N3C(C(=O)O)=C(CSc4nnnn4C)CS[C@H]23)c2ccc(O)cc2)C(=O)C1=O
not listed: [3] | [5] | [18] | [19]
inactive: all other assays above
